Experimental findings from PubChem BioAssay (Tox21) are described below.

Records with an inconclusive call do not appear. Entries that show only a call come without a potency. Calls of active or inactive are those of the source. The call rests on the fitted dose curve.

The target of this test is Muscarinic acetylcholine receptor M1 (Homo sapiens) (UniProt P11229). As to the kind of experiment: Cholinergic receptor muscarinic 1 (CHRM1) small molecule antagonists, cell-based qHTS assay (AID 1963588). Further: nearly all actives have a fitted effect of over 40% in size. The settings on record: CHRM1-CHO antagonist mode, calcium flux fluorescence; series mostly up to 61.5 µM. The source says: National Center for Advancing Translational Sciences [NCATS]
Sequence of Muscarinic acetylcholine receptor M1 (Homo sapiens) (P11229 whole entry, looked up): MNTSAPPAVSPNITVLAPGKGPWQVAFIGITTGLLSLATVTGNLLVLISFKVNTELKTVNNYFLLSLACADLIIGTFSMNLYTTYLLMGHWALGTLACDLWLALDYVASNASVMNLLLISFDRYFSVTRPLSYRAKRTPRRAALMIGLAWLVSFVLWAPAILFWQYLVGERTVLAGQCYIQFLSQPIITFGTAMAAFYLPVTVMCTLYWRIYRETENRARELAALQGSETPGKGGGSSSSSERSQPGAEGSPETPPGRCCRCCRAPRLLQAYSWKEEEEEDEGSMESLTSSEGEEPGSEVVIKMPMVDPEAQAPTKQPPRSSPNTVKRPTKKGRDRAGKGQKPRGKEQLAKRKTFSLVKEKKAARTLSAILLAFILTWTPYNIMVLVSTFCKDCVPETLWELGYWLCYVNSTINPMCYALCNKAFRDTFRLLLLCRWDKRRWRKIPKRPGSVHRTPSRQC
Division of Preclinical Innovation [DPI]
U.S. Environmental Protection Agency [EPA]
National Institutes of Environmental Health Sciences [NIEHS]
National Toxicology Program [NTP]
U.S. Food and Drug Administration [FDA]
The CHRM1 is a muscarinic receptor. This receptor plays a crucial role in learning and memory processes and has long been identified as a promising therapeutic target for the improvement of cognitive decline in Alzheimer's disease (AD). The CHRM1-CHO cell line stably expressing human muscarinic acetylcholine receptor M1 (CHRM1) can be used for screening agonists and antagonists of interactions between CHRM1 and its ligands. The CHRM1-CHO Calcium Flux Assay is a homogeneous fluorescence-based assay for detecting the intracellular calcium level using FDSS kinetic plate reader system.
Tox21 Assay Protocol Summary:
CHRM1-CHO cells were dispensed at 1000 cells/3uL/well in 1536-well black-clear bottom plates using a Multidrop Dispenser. After the assay plates were incubated at a 37 C/5% CO2 incubator for 18 h, 3 uL of Dye Loading Buffer was transferred to the assay plate by a Flying Reagent Dispenser. The assay plates were incubated at 37 C for 1h. For antagonist mode, 23 nL of compounds dissolved in DMSO, positive controls or DMSO only was transferred to the assay plate by a pin tool. After 5 min incubation at room temperature, 1.5 uL of acetylcholine at 50nM was added to each well. The fluorescence intensity in the plates was measured using FDSS 7000EX kinetic plate reader for 3 min at 1 sec intervals. Each test compound was measured at 15 concentrations in three independent runs.
In general terms: Quantitative high-throughput screening tests each substance at several concentrations.
On to `CCCc1cc(C(N)=S)ccn1`, for which the Potency entry is “inactive”.

Take `c1ccsc1`: the Potency entry was “inactive”.

For the compound `Cc1ccccc1S(N)(=O)=O`, the Potency entry is “inactive”.

As to `C[Si]1(C)O[Si](C)(C)O[Si](C)(C)O[Si](C)(C)O[Si](C)(C)O1`, the Potency entry is “inactive”.

Consider `C=C(C)C(=O)OCCC(F)(F)C(F)(F)C(F)(F)C(F)(F)C(F)(F)C(F)(F)F`, for which the Potency entry was “inactive”.

For the compound `COCCCC/C(=N\OCCN)c1ccc(C(F)(F)F)cc1`, the Potency entry was “inactive”.

For the compound `CCCCc1ncc(/C=C(\Cc2cccs2)C(=O)O)n1Cc1ccc(C(=O)O)cc1`, the Potency result was “inactive”.

In the case of `C=C(C)C(=O)OCCNC(C)(C)C`, the Potency entry was “inactive”.

For `OCCN1CCN(CCCN2c3ccccc3C=Cc3ccccc32)CC1`, the Potency entry was “inactive”.

In the case of `CCc1cccc(CC)c1NC(=O)C(=O)O`, the Potency result is “inactive”.

On to `CCCCCCCC/C=C\CCCCCCCC(=O)OCCCC`, for which the activity, negative = inhibition was 5.7% [at 12.6 µM] (inactive).

For `NC(=O)c1ncn([C@@H]2O[C@H](CO)[C@@H](O)[C@H]2O)c1O`, the Potency result was “inactive”.

With `COc1cccc(OC)c1C(=O)O`, the Potency entry is “inactive”.

Turning to `CO/N=C(/C(=O)N[C@@H]1C(=O)N2C(C(=O)O)=C(COC(N)=O)CS[C@H]12)c1ccco1`, the Potency entry was “inactive”.

`CCCCCC/C=C/C(=O)OC`: the Potency entry was “inactive”.

For `NC(=O)c1ccc([N+](=O)[O-])cc1`, the Potency entry was “inactive”.

For the compound `Nc1cc(S(=O)(=O)O)ccc1S(=O)(=O)O`, the Potency entry is “inactive”.

On to `C=C(C)C(=O)OCCOP(=O)(O)O`, for which the Potency result is “inactive”.

`Nc1ccc(N)c(Cl)c1`: the Potency result is “inactive”.

For `CCCCC(C)C(=O)O` (stereo not given), the Potency result was “inactive”.

Turning to `C/C(=N\O)[C@@H](C)NCC(C)(C)CN[C@H](C)/C(C)=N/O`, the Potency result is “inactive”.

On to `O=C(O)CNC(=O)c1ccccc1I`, for which the Potency entry is “inactive”.

In the case of `CC1=CCC(O)(C(C)C)CC1` (stereo not given), the Potency entry is “inactive”.

As to `CCc1c(C(=O)O)c(=O)cnn1-c1ccc(Cl)cc1`, the Potency result is “inactive”.

Turning to `CS(C)(=O)=O`, the Potency entry was “inactive”.

`CC(C)(N=C=O)c1cccc(C(C)(C)N=C=O)c1`: the Potency entry was “inactive”.

As for `O=C1c2ccccc2C(=O)C1c1ccc2cc(S(=O)(=O)O)cc(S(=O)(=O)O)c2n1`, the Potency result is “inactive”.

For the compound `O=C(O)/C=C/c1ccccc1`, the Potency entry was “inactive”.

On to `C[n+]1ccn(Cc2ccccc2)c1`, for which the Potency result was “inactive”.

In the case of `CC1(C)[C@@H]2CC[C@@]1(C)[C@H](O)C2`, the Potency entry was “inactive”.

Regarding `O=C(O)c1cc(O)c(O)c(O)c1`, the Potency result is “inactive”.

Turning to `CC(C=O)c1ccccc1` (stereo not given), the Potency entry was “inactive”.

Take `COc1cc(OC)nc(O[C@H](C(=O)O)C(OC)(c2ccccc2)c2ccccc2)n1`: the Potency entry was “inactive”.

Take `Nc1ccc(S(=O)(=O)Nc2ccc(Cl)nn2)cc1`: the Potency entry is “inactive”.

Turning to `C/C=C/C(=O)C1=C(C)C=CCC1(C)C`, the Potency result is “inactive”.

In the case of `O=Cc1ccc(F)cc1`, the Potency entry was “inactive”.

For the compound `N#CC1(O)CCCCC1`, the Potency result is “inactive”.

As for `CCOC(=S)SSC(=S)OCC`, the Potency result was “inactive”.

In the case of `Cc1ccc2oc(=O)ccc2c1`, the Potency entry is “inactive”.

On to `CCOc1ccc2c(c1)C(C)=CC(C)(C)N2`, for which the Potency result is “inactive”.
